HT1080-NT tox: kills 2HG-producing HT-1080-NT fibrosarcoma cells | AID 686970 | HT-1080-NT fibrosarcoma viability, CellTiter-Glo ATP luminescence, 48 h | 360,000 compounds, 1.6% hits | Potency, µM (series often up to 46.1 µM), usual class: cytotoxic;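 also: NT is the 2HG producing partner of a matched IDH1 knockdown line; nearly all actives have a fitted effect of over 55% in size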
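A 48-hour cytotoxicity screen used HT-1080-NT cells plated 2 hours before compound delivery. ATP-based CellTiter-Glo luminescence measured viability, normalized to DMSO and no-cell controls.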
HT1080 IDH1KD tx: toxicity to HT-1080 IDH1 knockdown cells (counter line); HT-1080 IDH1 knockdown viability, ATP luminescence, 48 h; Potency, µM (top dose mostly 46.1 µM), actives largely listed as cytotoxic; 360,000 compounds, 2% hits; AID 686971
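IDH1KD HT-1080 cells, 750/well, RPMI + 5% FBS; compound pinned after 2 h settling; 48 h, 37 °C; CellTiter-Glo luminescence; % activity normalised to DMSO and no-cell wells; curves fitted, classed by r2 and efficacy.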
ATXN2 expr inh: reduces ATXN2 reporter expression in HEK-293 cells. HEK-293 ATXN2-luciferase reporter, luminescence, 24 h. 360,000 compounds, 0.72% hits. AID 1745845. Potency, µM (highest dose often 57 µM), hits mostly inhibitors; also: nearly all actives have a fitted effect of over 55% in size
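qHTS (up to 57 uM final) was run with 24 h compound exposure of reporter cells at 37 °C. Each well was multiplexed: SteadyGlo luminescence measured ATXN2-luciferase expression after a fluorogenic Gly-Phe-AFC viability readout (25 uM final).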
ATXN viability: cell viability loss in ATXN counter-screen; 400,000 compounds, 0.49% hits; Potency, µM (series often up to 56.7 µM), actives largely listed as cytotoxic; AID 651635; S2 cells (HEK-293 line with an ATXN2-luciferase reporter) viability, CellTiter-Fluor protease fluorescence, 24 h; also: nearly all actives have a fitted effect of over 40% in size
HepG2 tox: kills HepG2 cells in TGF-b inhibitor counter-screen; HepG2 CAGA-GFP viability, ATP luminescence, 18 h; Potency, µM (titrated, usually from 46.1 µM), most hits filed as cytotoxic; 410,000 compounds, 0.76% hits; AID 588856
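CellTiter-Glo luminescence gave cytotoxicity after 18 hours at 37 degrees C. The cells were HepG2 CAGA-GFP in 1% FBS DMEM, stimulated with 500 pg/mL TGF-beta after compound addition. %Activity was normalised to no-cell wells (complete cell-killing) and DMSO (no toxicity), and curves were fitted and classified.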
TGFb inhibitor: blocks TGF-b signaling; HepG2 CAGA-GFP TGF-b/SMAD3 reporter, GFP fluorescence, 18 h; TGF-beta stimulated, 500 pg/mL final; Potency, µM (top dose mostly 46.1 µM), actives largely listed as inhibitors; 410,000 compounds, 1.2% hits; also: nearly all actives have a fitted effect of over 65% in size
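HEPG2 CAGA-GFP cells (1000/well, DMEM with 1% FBS) were pre-incubated 2 h at 37 degrees C, given compound by pin tool, then stimulated with TGF-beta at 500 pg/mL final for 18 h before per-cell GFP fluorescence imaging.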
A number is an active result; . = inactive; ? = inconclusive; / = not tested or not shown; [ ] = remark or other dose. Rows were chosen to be rich in hits. Some 3.9% of all compounds tested hit in one or more screens of this group. Calls follow the shape of the dose curve; as a rule, active = well fitted curve in the direction sought with a large enough effect; inconclusive = small, poorly fitted or top-dose-only effect, or another doubt; inactive = no such curve, though single readings can be large; an effect the other way counts as inactive or inconclusive.

SMILES | HT1080-NT tox | HT1080 IDH1KD tx | ATXN2 expr inh | ATXN viability | HepG2 tox | TGFb inhibitor
Cc1ccc(Cn2c(=N)n(CC(O)COc3ccccc3)c3ccccc32)cc1 (configuration not stated) | . | ? | . | . | 2.8µM | ?
COc1ccc(-n2nnc(-c3nsc(NC(=O)c4cccc(C)c4)n3)c2C)cc1OC | / | / | . | . | . | .
CC1CN(CCC(=O)NC(c2cccnc2)C(F)(F)F)Cc2cc(Cl)ccc2O1 (configuration not stated) | / | / | / | . | / | /
CCOC(=O)N1CCc2c(sc(NCc3cc(OC)c(OC)cc3OC)c2C(=O)Nc2ccc(OCC)cc2)C1 | / | / | . | . | . | ?
O=C(CCCCCCC(=O)Nc1cccnc1)NO | / | / | . | / | / | /
CCOC(=O)c1c(NC(C)=O)sc2c(OC)c(Br)ccc12 | . | . | . | . | . | .
COc1cc(-c2nc3ccc(C)cn3c2Nc2ccc(Cl)cc2)ccc1O | / | / | ? | 16µM | 16µM | ?
COc1ccc2c(c1)-c1nc(-n3ncc(C(=O)NCc4cccc(C)n4)c3C3CC3)ncc1CC2 | / | / | / | . | / | /
CCOc1ccccc1CN1CCc2nc(Nc3ccc4c(c3)OCCO4)ncc2C1 | / | / | . | ? | . | .
Cn1cc(C(=O)[C@@H]2CCc3nc[nH]c3C2)c2ccccc21 | / | / | . | . | / | /
CC(C)c1ccc(NC(=O)C2(C)Cc3c(-c4ccc(C(N)=O)cc4)ccnc3O2)cc1 (configuration not stated) | . | . | . | . | . | .
COc1ccc(-n2nnnc2SCC(=O)Nc2nc3c(s2)CCCC3)cc1 | . | 18µM | . | ? | . | .
Cc1nn(CCC(=O)Nc2ccc(Cl)cc2)c(C)c1S(=O)(=O)N1CCCCC1 | / | / | / | / | . | ?
COc1ccccc1CNc1nc(Nc2ccccc2-n2cccn2)c2sccc2n1 | ? | ? | . | 16µM | . | ?
COc1ccc(Br)cc1/C=N/NC(=O)c1cc(OC)c(OC)c(OC)c1 | ? | 16µM | . | . | . | .
O=C(Nc1ccc2ccccc2c1)c1ccccc1Cl | . | . | / | . | . | .
CC(C)N1CCC(N2CCN(Cc3ccc(-c4ccc(Cl)cc4)o3)CC2CCO)CC1 (configuration not stated) | 16µM | 21µM | . | . | . | .
CC(=O)OCC(=O)[C@@]12N=C(C)O[C@H]1C[C@H]1[C@@H]3CCC4=CC(=O)C=C[C@]4(C)[C@@H]3[C@@H](O)C[C@@]12C | / | / | . | / | / | /
Cc1cc(C)c2sc(N(CCCN(C)C)C(=O)c3ccc(S(=O)(=O)N(C)Cc4ccccc4)cc3)nc2c1 | . | . | ? | / | . | ?
CC(c1ccccc1)N1CCn2c(nc3cc(NC(=O)c4cccs4)ccc32)C1 (configuration not stated) | ? | .[9.24 µM] | . | . | . | .
COc1ccccc1NC(=O)CSc1nnc(NC(=O)NC2CCCCC2)s1 | / | / | / | / | . | 18µM
Cc1ccc(S(=O)(=O)c2cnc(SCC(=O)Nc3cccc(Cl)c3)nc2N)cc1C | / | / | ? | ? | . | ?
Cc1ccc(C(=O)CC(=O)c2cc(Cl)ccc2O)cc1 | ? | ? | . | . | . | ?
Nc1cccc2c(O)cccc12 | . | . | . | . | . | .
C=C1C(=O)C=C[C@]2(C)C[C@@H]3OC(=O)[C@](C)(O)[C@H]3C[C@@H]12 | ? | ? | 10µM | ? | . | ?
SMILES | HT1080-NT tox | HT1080 IDH1KD tx | ATXN2 expr inh | ATXN viability | HepG2 tox | TGFb inhibitor
COc1ccc(-c2cc(=O)c3ccccc3o2)cc1 | . | . | . | . | . | ?
CN(C)CC1CCC/C(=C/c2ccc(Cl)cc2)C1=O (configuration not stated) | . | ? | ? | 12µM | . | ?
Clc1ccccc1Nc1nc(NCc2ccccc2)nc2ccsc12 | . | . | . | . | . | .
COc1ccc(CCNC(=O)c2ccc3c(c2)N(Cc2ccc(F)cc2)C(=O)c2ccccc2S3(=O)=O)cc1OC | / | / | / | / | . | /
CO[C@H]1C[C@H](O[C@H]2[C@H](C)[C@@H](O[C@@H]3O[C@H](C)C[C@H](N(C)C)[C@H]3OC(C)=O)[C@@H](C)C[C@]3(CO3)C(=O)[C@H](C)[C@@H](OC(C)=O)[C@@H](C)[C@@H](C)OC(=O)[C@@H]2C)O[C@@H](C)[C@@H]1OC(C)=O | / | / | / | . | / | /
COc1ccc(-c2nn(-c3ccccc3)cc2/C=N/O)cc1OC | . | . | / | . | . | .
Cc1cc(NO)nc(-c2ccc(Br)cc2)n1 | 10µM | . | . | . | . | .
COc1ccc(C(=O)Nc2cccc(C(=O)N/N=C/c3ccc(OC)cc3OC)c2)cc1 | . | . | 11µM | . | . | .
O=C(O)c1ccc(N/N=C/c2ccc(OC(=O)c3cccc(Cl)c3)cc2)cc1 | . | . | 5µM | . | . | .
Cc1cc(S(=O)(=O)Nc2ccc3oc4c(c3c2)CCCC4)ccc1Cl | / | / | ? | ? | . | 15.8µM
CCOc1ccc(C2=NC(c3cccs3)=Nc3ccc(C(C)C)cc3N2)cc1 | / | / | . | . | . | .
CN(C)CCNC(=O)c1cccc(-c2cc(NC=O)c3ncc(-c4cccc(C(F)(F)F)c4)n3c2)c1 | 29µM | 16µM | 22µM | 28µM | 20µM | ?
COc1ccc(C2c3ccc4ccccc4c3Oc3ncn(CCCN(C)C)c(=N)c32)cc1 (configuration not stated) | 18µM | ? | ? | ? | . | ?
COc1ccc(OC)c(NC(=O)CSc2nnnn2-c2ccc3c(c2)OCO3)c1 | ? | . | 8.9µM | . | . | .
CCN(CC)c1ccc(NS(=O)(=O)c2cc(-c3onc(C)c3C)ccc2OC)c(C)c1 | / | / | / | / | . | .
CSc1ccc(CNC(=O)Cc2ccc(NC(=O)C3=C(C)OCCS3)cc2)cc1 | ? | 16.4µM | / | . | . | .
Cc1ccc(-c2nnc(SCc3ccccc3)o2)cc1 | / | / | / | / | . | .
COc1ccc(OCC(O)CN2CCCC2)cc1 (configuration not stated) | . | . | / | . | 13µM | .
CCOC(=O)c1ccc(NC(=O)c2c(NCc3cc(OC)c(OC)cc3OC)sc3c2CCCC3)cc1 | / | / | . | 32µM | . | .
CC(C)(C)c1ccc(Oc2ccc(NC(=O)c3cccs3)cn2)cc1 | 14.6µM | 11.6µM | . | ? | . | ?
CCN(CC)C(=O)c1cccc(-c2csc(C(C)(O)c3cccc(F)c3)n2)c1 (configuration not stated) | ? | ? | 28µM | ? | . | ?
Cc1cc(NC(=O)CSc2nc3ccccc3c(=O)n2C2CCCC2)no1 | ? | 1.8µM | . | ? | . | .
O=S(=O)(Nc1ccc(O)c2ccccc12)c1cccs1 | 25.9µM | 20.6µM | ? | ? | . | ?
O=C(NCC(c1cccnc1)N1CCc2ccccc21)c1ccc(F)c(F)c1 (configuration not stated) | / | / | / | / | . | ?
O=C(CCSc1ccc(Cl)cc1)c1ccco1 | . | . | / | ? | . | 11µM
C[C@@H](NC(=O)CN(c1ccccc1)S(=O)(=O)N(C)C)c1ccccc1 | / | / | . | . | . | .

Source: PubChem BioAssay
